# Measurements published in the supplement of paper PMC8728848.
# This excerpt belongs to a sample that is enriched for the strongest signals.
# B1: DC SIGN CRD (Homo sapiens), Q9NNX6 (protein)
# chain: QPCPWEWTFFQGNCYFMSNSQRNWHDSITACKEVGAQLVVIKSAEEQNFLQLQSSRSNRFTWMGLSDLNQEGTWQWVDGSPLLPSFKQYWNRGEPNNVGEEDCAEFSGNGWNDDKCNLAKFWICKKSAWSHPQFEK
# B2: MLTim-4 (Mus musculus), Q6U7R4 (protein)
# chain: MSKGLLLLWLVTELWWLYLTPAASEDTIIGFLGQPVTLPCHYLSWSQSRNSMCWGKGSCPNSKCNAELLRTDGTRIISRKSTKYTLLGKVQFGEVSLTISNTNRGDSGVYCCRIEVPGWFNDVKKNVRLELRRAT
# Tests used:
# Assay in all cases: glycan array binding signal (z-score within array); higher = stronger binding
# Details in all cases: glycan notation: IUPAC condensed, linker removed
# [1] = target: Fuc(a1-2)Gal(b1-3)GalNAc(b1-3)Gal(a1-4)Gal(b1-4)Glc
# Method in brief: (§1)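 The binding signal is a Z-score computed within each array. Data were drawn from 3228 arrays in the Consortium for Functional Glycomics database, restricted to those with a known protein sequence. Scores were averaged over arrays of the same protein sequence at different concentrations or buffers, and over linkers, and negative values can be taken as non-binding.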
# [2] = target: Fuc(a1-2)Gal(b1-3)GalNAc(b1-4)[Neu5Ac(a2-3)]Gal(b1-4)Glc
# Method in brief: as §1
# [3] = target: Fuc(a1-2)Gal(b1-4)[Fuc(a1-3)]GalNAc(b1-3)Gal(b1-4)[Fuc(a1-3)]GlcNAc
# Method in brief: as §1
# [4] = target: Fuc(a1-2)Gal(b1-4)[Fuc(a1-3)]GalNAc(b1-3)Gal(b1-4)[Fuc(a1-3)]GlcNAc(b1-3)Gal(b1-4)[Fuc(a1-3)]GalNAc
# Method in brief: as §1
# [5] = target: Fuc(a1-2)Gal(b1-4)[Fuc(a1-3)]GlcNAc
# Method in brief: as §1
# [6] = target: Fuc(a1-2)[Gal(a1-3)]Gal(b1-4)Glc
# Method in brief: as §1
# [7] = target: Fuc(a1-3)[Gal(b1-4)]GlcNAc(b1-4)Gal(b1-4)[Fuc(a1-3)]GlcNAc(b1-4)Gal(b1-4)[Fuc(a1-3)]GlcNAc
# Method in brief: as §1
# [8] = target: Gal(b1-3)GalNAc(b1-4)Gal(b1-4)Glc
# Method in brief: as §1
# [9] = target: Gal(b1-3)GalNAc(b1-4)[Neu5Ac(a2-3)]Gal(b1-4)Glc
# Method in brief: as §1
# [10] = target: Gal4S(b1-4)GlcNAc
# Method in brief: as §1
# [11] = target: Gal6S(b1-4)GlcNAc
# Method in brief: as §1
# [12] = target: GlcA(b1-6)Gal
# Method in brief: as §1
# [13] = target: GlcNAc(b1-4)[GlcNAc(b1-6)]GalNAc
# Method in brief: as §1
# [14] = target: Man(a1-2)Man(a1-2)Man(a1-3)[Man(a1-2)Man(a1-6)[Man(a1-3)]Man(a1-6)]Man(b1-4)GlcNAc(b1-4)GlcNAc
# Method in brief: as §1
# [15] = target: Neu5Ac(a2-3)Gal
# Method in brief: as §1
# [16] = target: Neu5Ac(a2-3)Gal(b1-3)[Fuc(a1-4)]GlcNAc
# Method in brief: as §1
# [17] = target: Neu5Ac(a2-3)Gal(b1-4)GlcNAc
# Method in brief: as §1
# [18] = target: Neu5Ac(a2-3)Gal6S(b1-4)[Fuc(a1-3)]GlcNAc
# Method in brief: as §1
# [19] = target: Fuc(a1-2)[GalNAc(a1-3)]Gal(b1-4)[Fuc(a1-3)]GlcNAc
# Method in brief: as §1
# [20] = target: Fuc(a1-3)[Gal(b1-4)]Glc6S
# Method in brief: as §1
# [21] = target: Fuc(b1-3)GlcNAc
# Method in brief: as §1
# [22] = target: Gal(a1-4)Gal(b1-4)Gal
# Method in brief: as §1
# [23] = target: Gal(b1-2)Gal
# Method in brief: as §1
# [24] = target: Gal(b1-3)Gal
# Method in brief: as §1
# [25] = target: Gal(b1-4)GalNAc(b1-3)[Fuc(a1-2)]Gal(b1-4)GlcNAc
# Method in brief: as §1
# [26] = target: GlcA(b1-3)Gal
# Method in brief: as §1
# [27] = target: GlcNAc(b1-3)[GlcNAc(b1-4)][GlcNAc(b1-6)]GlcNAc
# Method in brief: as §1
# [28] = target: Man(a1-2)Man(a1-2)Man(a1-6)[Man(a1-3)]Man
# Method in brief: as §1
# [29] = target: Man(a1-2)Man(a1-3)[Man(a1-6)]Man(a1-6)[Man(a1-2)Man(a1-3)]Man(b1-4)GlcNAc(b1-4)GlcNAc
# Method in brief: as §1
# [30] = target: Man(b1-4)GlcNAc
# Method in brief: as §1
# [31] = target: Neu5Ac(a2-3)Gal(b1-3)GlcNAc
# Method in brief: as §1
# [32] = target: Neu5Ac(a2-3)Gal(b1-3)GlcNAc6S
# Method in brief: as §1
# [33] = target: Neu5Ac(a2-3)Gal(b1-4)GlcNAc(b1-3)Gal(b1-3)GlcNAc
# Method in brief: as §1
# [34] = target: Neu5Ac(a2-8)Neu5Ac(a2-3)[GalNAc(b1-4)]Gal(b1-4)Glc
# Method in brief: as §1
# [35] = target: Neu5Ac(a2-8)Neu5Ac(a2-8)Neu5Ac(a2-3)[GalNAc(b1-4)]Gal(b1-4)Glc
# Method in brief: as §1
# [36] = target: Neu5Gc(a2-3)Gal(b1-3)GlcNAc
# Method in brief: as §1
Binder,glycan array binding signal (z-score) [1],glycan array binding signal (z-score) [2],glycan array binding signal (z-score) [3],glycan array binding signal (z-score) [4],glycan array binding signal (z-score) [5],glycan array binding signal (z-score) [6],glycan array binding signal (z-score) [7],glycan array binding signal (z-score) [8],glycan array binding signal (z-score) [9],glycan array binding signal (z-score) [10],glycan array binding signal (z-score) [11],glycan array binding signal (z-score) [12],glycan array binding signal (z-score) [13],glycan array binding signal (z-score) [14],glycan array binding signal (z-score) [15],glycan array binding signal (z-score) [16],glycan array binding signal (z-score) [17],glycan array binding signal (z-score) [18],glycan array binding signal (z-score) [19],glycan array binding signal (z-score) [20],glycan array binding signal (z-score) [21],glycan array binding signal (z-score) [22],glycan array binding signal (z-score) [23],glycan array binding signal (z-score) [24],glycan array binding signal (z-score) [25],glycan array binding signal (z-score) [26],glycan array binding signal (z-score) [27],glycan array binding signal (z-score) [28],glycan array binding signal (z-score) [29],glycan array binding signal (z-score) [30],glycan array binding signal (z-score) [31],glycan array binding signal (z-score) [32],glycan array binding signal (z-score) [33],glycan array binding signal (z-score) [34],glycan array binding signal (z-score) [35],glycan array binding signal (z-score) [36]
B1,-0.37,-0.377,5.67,3.54,4.18,-0.339,5.8,-0.385,-0.363,-0.361,-0.39,-0.392,-0.371,2.91,-0.339,-0.076,-0.387,-0.394,–,–,–,–,–,–,–,–,–,–,–,–,–,–,–,–,–,–
B2,-0.142,–,-0.799,0.195,–,–,–,–,–,–,–,2.97,–,–,–,–,–,–,0.41,2.31,-0.108,0.491,1.47,0.543,-0.991,6.6,-0.523,0.353,-0.137,1.06,-0.547,2.45,-0.655,-0.484,-0.741,-0.343
